The record followed here is PubChem BioAssay (Tox21).

Each structure is given as a SMILES string. Records with an inconclusive call do not appear. Activity calls are given as the source filed them. Calls come from the whole dose curve; as a rule, active = well fitted activation curve with a large enough effect in the repeat runs; inconclusive = weak or mixed curves; inactive = no such curve, though single readings can be large or run the other way.
% is set by controls: 0 for no effect and ±100 for the full control effect; potency is the fitted concentration of half-maximal effect.

The target in this assay is Nuclear receptor subfamily 1 group I member 2 (Homo sapiens) (UniProt O75469). Description: Human pregnane X receptor (PXR) small molecule agonists, qHTS assay (AID 1346982). Note: nearly all actives have a fitted effect of over 35% in size. To be noted: PXR-Luc HepG2, CYP3A4 luciferase reporter, 24 h; series mostly up to 92.4 µM; activation: at the top concentration. The text has this: National Center for Advancing Translational Sciences [NCATS]
Nuclear receptor subfamily 1 group I member 2 (Homo sapiens), sequence (O75469 whole entry, looked up): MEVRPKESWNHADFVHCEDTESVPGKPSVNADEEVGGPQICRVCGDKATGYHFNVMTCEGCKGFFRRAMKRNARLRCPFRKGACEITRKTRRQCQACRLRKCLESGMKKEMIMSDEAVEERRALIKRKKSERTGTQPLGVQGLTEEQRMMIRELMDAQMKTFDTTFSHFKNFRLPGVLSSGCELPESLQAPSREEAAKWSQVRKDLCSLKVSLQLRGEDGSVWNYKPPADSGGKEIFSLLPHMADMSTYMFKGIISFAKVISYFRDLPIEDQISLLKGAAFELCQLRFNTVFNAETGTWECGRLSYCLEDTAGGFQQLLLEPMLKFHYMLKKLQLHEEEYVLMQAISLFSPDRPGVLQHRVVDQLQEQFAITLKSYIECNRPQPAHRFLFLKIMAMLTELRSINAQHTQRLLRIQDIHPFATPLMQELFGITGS
NIH Chemical Genomics Center [NCGC]
U.S. Environmental Protection Agency [EPA]
National Institutes of Environmental Health Sciences [NIEHS]
National Toxicology Program [NTP]
The human pregnane X receptor (hPXR) regulates the expression of several drug metabolizing enzymes and induction of these proteins is a major mechanism for developing drug resistance in cancer. One such key enzyme catalyzing the drug metabolism is cytochrome P450 3A4 (CYP3A4). Changes in CYP3A4 expression affect drug metabolism, thereby reducing the therapeutic efficacy and altering toxicological response to a drug and which finally causes adverse drug interaction. To screen Tox21 libraries for compounds that activate hPXR-mediated CYP3A4 gene expression, PXR-Luc HepG2 cells were used.
PXR-Luc HepG2 cells were dispensed at 2,000 per well in 5uL of assay medium containing 5% charcoal-stripped FBS into white solid bottom 1536-well plates (Corning Life Sciences, Corning, NY) using a Multidrop Combi (Thermo Scientific, Waltham, MA) dispenser. The assay plates were incubated at 37 C and 5% CO2 for 5hr, and then 23nL of compounds dissolved in DMSO and positive control were transferred using a Pintool station (Wako, San Diego, CA). The assay plates were incubated at 37C and 5% CO2 for 24hr. For luciferase read, 4uL of ONE-Glo reagent (Promega Corporation, Madison, WI) was added to each well of the assay plates using Flying Reagent Dispenser (FRD, Aurora Discovery, San Diego, CA) and incubated the assay plates at room temperature for 30min. The luminescence signal was quantified using a ViewLux plate reader (Perkin Elmer, Shelton, CT).
(In general: qHTS replaces the single test concentration by a dilution series.)
In the case of `CCCCC[Si](OCC)(OCC)OCC`, the “activation” value was 7.54% (inactive).
As to `CCCCCCCCCCCCCCCCCCN(C)C`, the “activation” value is -4.55% [at 42.5 µM] (inactive).
On to `CCC1COC(=O)O1` (stereo not given), for which the “activation” value is 14.8% (inactive).
On to `CC(=O)OC(C)(C)Cc1ccccc1`, for which the “activation” value was 0.342% (inactive).
Still for that read-out and setting: to `CCCCCC1Nc2cc(C(F)(F)F)c(S(N)(=O)=O)cc2S(=O)(=O)N1` (stereo not given) belongs -3.57% [at 42.5 µM] (inactive).
The same measure, in the same setting: the value for `COC(OC)C(C)c1ccccc1` (stereo not given) was -4.71% (inactive); that for `CCCCOC(=O)[C@@H](C)Oc1ccc(Oc2ccc(C(F)(F)F)cn2)cc1` was 5.22% (inactive).
As to `Cc1oc(=O)oc1CN1CCN(c2cc3c(cc2F)c(=O)c(C(=O)O)c2n3C(C)S2)CC1` (stereo not given), the “activation” value was -8.51% [at 42.5 µM] (inactive).
Consider `CCCCCN(CCCOC)C(=O)C(CCC(=O)O)NC(=O)c1ccc(Cl)c(Cl)c1` (stereo not given), for which the “activation” value was 4.23% [at 42.5 µM] (inactive).
The same measure, in the same setting: the value for `CCC(CO)CO` was 2.97% (inactive); that for `O=C(Oc1ccccc1C(=O)O)c1ccccc1O` was -2.32% [at 42.5 µM] (inactive); that for `CCCCC(CC)C(=O)OC(C)C` (stereo not given) was 3.21% (inactive).
For the molecule `C=C[C@@H](C)CCC=C(C)C`, the “activation” value was -5.21% (inactive).
`C=CCOCC(O)CCl` (stereo not given): the “activation” value was 12.9% (inactive).
As for `CC1CCC(C(C)(C)S)C(=O)C1` (stereo not given), the Potency is 61.1 µM (active).
`C=CCCCCCCCCCCC`: the activation is -8.11% [at 8.39 µM] (inactive).
On the same count and under the same terms, to `C=C(C)C(=O)OC1CC(C)CC(C)(C)C1` (stereo not given) belongs 4.12% (inactive); to `NC(=O)NC(=O)Cc1ccccc1`, -6.18% [at 42.5 µM] (inactive); to `COc1cc([N+](=O)[O-])ccc1N`, -34.7% (inactive).
On the same count and under the same terms, the value for `CC(C)CCCC(C)CC=O` (stereo not given) was 22.7% (inactive); that for `CCOC(=O)C(C)(C)C` was -4.83% (inactive); that for `CCCCCC(=O)OCC` was 4.95% (inactive).
Still for that read-out and setting: the value for `CCOC(=O)C(=O)c1csc(NC=O)n1` was -10.9% [at 42.5 µM] (inactive); that for `CNC(=O)NC` was -1.62% (inactive); that for `Cc1ccccc1N1CCN(CCc2nnc3n2CCCC3)CC1` was 1.67% [at 42.5 µM] (inactive).
As for `CCc1nccnc1C`, the “activation” value was 8.8% (inactive).
Still for that read-out and setting: the value for `Cc1ccccc1C(=O)N1CC/C(=N\OS(=O)(=O)O)c2ccc(Cl)cc21` was -0.326% [at 42.5 µM] (inactive); that for `CCCCC(CC)CNC(=O)CC(C)OC(=O)CCC(=O)O` (stereo not given) was 28% [at 42.5 µM] (inactive).
In the case of `O=C(/C=C/c1ccccc1)NCCO`, the “activation” value is -8.72% [at 42.5 µM] (inactive).
Still for that read-out and setting: the value for `Cc1ccccc1OCC1CO1` (stereo not given) was 3.51% (inactive); that for `C1=C\CC/C=C\CC/1` was -1.3% (inactive).
Consider `Cc1cccc(C(=O)O)c1[N+](=O)[O-]`, for which the “activation” value was -6.48% (inactive).
Still for that read-out and setting: to `BrC/C=C/CBr` belongs -6.32% [at 19 µM] (inactive); to `O=C(O)c1ccccc1C(=O)Nc1ccc(S(=O)(=O)Nc2nccs2)cc1`, -3.71% [at 42.5 µM] (inactive).
Turning to `O=C(O)c1c(Cl)ccc(Cl)c1Cl`, the “activation” value is -2.74% (inactive).
For `Cc1nc2n(c(=O)c1CCN1CCC(C(=O)c3ccc(F)cc3)CC1)CCS2`, the “activation” value was 9.67% [at 42.5 µM] (inactive).
Consider `CN(C)CCCNCCC#N`, for which the “activation” value was -9.54% (inactive).
On the same count and under the same terms, to `CC(C)C(=O)Nc1cccc(C(F)(F)F)c1` belongs 10% [at 42.5 µM] (inactive); to `CNC(=O)C(c1ccccc1)c1ccccc1`, 13.9% (inactive); to `COc1cc2c(Nc3ccc(Br)cc3F)ncnc2cc1OCC1CCN(C)CC1`, 6.37% [at 42.5 µM] (inactive).
